Assay in all cases: NCI-60 one-dose screen, 48 h (100 = growth as untreated, 0 = no growth, -100 = all killed)
Holding throughout (details): 10 µM unless noted

For test [1], the system named is SK-MEL-2 melanoma.
The subject of test [2] is EKVX NSCLC.
The subject of test [3] is SN12C renal.
Test [4] relates to UO-31 renal.
Test [5] relates to TK-10 renal.
The test system of test [6] is ACHN renal.
For test [7], the system named is A498 renal.
Test [8] deals with CCRF-CEM leukemia.
Test [9] concerns MOLT-4 leukemia.
The subject of test [10] is SR leukemia.
The test system of test [11] is RPMI-8226 leukemia.
Test [12] deals with OVCAR-8 ovarian.
Test [13] relates to OVCAR-5 ovarian.
Test [14] has as its system OVCAR-4 ovarian.
The test system of test [15] is SK-OV-3 ovarian.
The subject of test [16] is IGROV1 ovarian.
For test [17], the system named is OVCAR-3 ovarian.
In test [18] the test system is HS 578T breast.
For test [19], the system named is NCI/ADR-RES ovarian.

About 83,000 compounds went through this panel and 20% of them were active in at least one assay; those are over-represented in the sample as a whole.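 Cell lines were cultured in 96-well plates, exposed to a single compound concentration, and assessed for percent growth 48 hours later.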 A number with no mark means an inactive call. Calls of active or inactive are those of the source. Rule for the calls: active = growth percent below 10; inactive = the rest.

Growth data for 8 compounds are collected here from PubChem BioAssay (NCI).

With `N#CC1=C(N)Oc2c(ccc3ccccc23)C1c1cc(=O)oc2ccc(Cl)cc12` (stereo not given), the growth in test [1] was 43.6%; in test [2], 44.5%; in test [3], 47.5%; in test [4], 50.9%; in test [5], 71.4%; in test [6] it was 50.8%. The growth was 23.4% in test [7]; 18.6% in [8]; 20.8% in test [9]; 22.9% in test [10]; 30.7% in test [11]; 27.7% in test [12]. The growth was 51.6% in test [13]; 65.8% in test [14]; 16.9% in test [15]; 39.8% in [16]; -9.67% (active) in [17]; 47.5% in test [18]. For the same compound, the growth in test [19] was 12.2%.

For `CC(C)(C)OC(=O)N1CCN(CCn2cc(C(F)(F)F)c3c(Cl)ncnc32)CC1`, the growth was 44.5% in test [1]; 101% in test [2]; 71.9% in [3]; -80.8% (active) in test [4]; 115% in test [5]; 96.6% in [6]. For the same compound, the growth in test [7] was 103%; in test [8], 28.5%; in test [9], 23.4%; in test [10], -17.8% (active); in test [11] it was 86.3%; in [12] it was -61.4% (active). Besides, the growth in test [13] is 108%; in [14] it was 103%; in test [15], 96.9%; in [16], -69.5% (active); in test [17], 85.2%; in test [18] it was 82.5%. For the same compound, the growth in [19] is 104%.

Regarding `O=C1OC(c2ccc(-c3ccccc3)cc2)=C/C1=C/C=C/c1ccccc1`, the growth in [1] is 114%; in test [2] it was 102%; in [3], 99.9%; in test [4] it was 80%; in [5], 107%; in test [6], 102%. In addition, the growth in test [7] is 84.4%; in [8], 24.2%; in [9], 98.5%; in test [10], 98.3%; in test [11], 95%; in test [12] it was 103%. Besides, the growth was 91.3% in [13]; 95% in test [14]; 102% in test [15]; 99% in test [16]; 99.3% in test [17]; 86.9% in [18]. Also, the growth in [19] was 114%.

Turning to `C=CCn1c(SCC(=O)Nc2ccc(/C(C)=N\O)cc2)nnc1-c1cc(-c2ccc(OC)cc2)nc2ccccc12`, the growth in [1] was 22.3%; in test [2], 42.5%; in test [3], 44.4%; in test [4], 14.7%; in [5], 37.5%; in test [6] it was 28.9%. The growth in test [7] was 38.7%; in test [8], 15%; in test [9] it was 1.81% (active); in test [10], 33.8%; in [11], 17.3%; in test [12] it was 15.3%. Also, the growth in test [13] is 79.4%; in test [14] it was 53%; in [15] it was 52.8%; in [16] it was 11.1%; in test [17], 37%; in test [18] it was 46%. In addition, the growth in test [19] is 13.7%.

In the case of `CN(C)c1ccc2cc(-c3nc4ccccc4s3)c(N)nc2c1`, the growth in test [1] was 51.5%; in [2] it was 67.7%; in test [3], 48.5%; in test [4], 51.8%; in test [5] it was 111%; in test [6], 102%. The growth in [7] is 38.2%; in [8] it was 6.43% (active); in test [9], 22.4%; in test [10], 20.9%; in [11], 10.6%; in test [12], 67.8%. The growth in [13] was 121%; in test [14], 78.3%; in test [15] it was 50.9%; in [16], 63.6%; in [17] it was 11.9%; in test [18] it was 91.9%.

`COc1ccc(SC2c3ccc(O)cc3Oc3nc(N)c(C#N)c(N)c32)cc1` (stereo not given): the growth in test [1] was 98.1%; in test [2] it was 79%; in [3], 54.3%; in test [4], 71.1%; in test [5], 73%; in test [6] it was 97.7%. The growth is 84.7% in [7]; 31.8% in test [8]; 67.7% in test [9]; 59.9% in test [10]; 96.7% in test [11]; 98% in test [12]. The growth was 129% in [13]; 92.9% in [14]; 120% in test [15]; 74.3% in test [16]; 88.1% in test [17]; 94.4% in [18].

Turning to `COc1ccccc1S(=O)(=O)Nc1ccc2c3c(cc(-c4cnn(C)c4)nc13)C(=O)N2C`, the growth in [1] was 46.9%; in test [2] it was 40.2%; in test [3] it was 52.2%; in test [4], 23.7%; in test [5], 13%; in [6], 37.5%. Besides, the growth was 26.8% in test [7]; 55.5% in test [8]; 44.7% in test [9]; 46.1% in test [10]; -4.77% (active) in test [11]; 47.1% in test [12]. The growth in [13] was 54.1%; in test [14] it was 51%; in [15], 14.8%; in test [16] it was 18.4%; in test [17] it was 34.1%; in [18] it was 23.8%. Besides, the growth in [19] was 35.9%.

Turning to `COc1cc(/C=C/C(=O)N2CCC=CC2=O)cc(OC)c1OC`, the growth in test [1] is 74.9%; in test [2], 57.1%; in [3] it was 45.1%; in [4] it was 57.7%; in test [5] it was 38.7%; in [6], -7.71% (active). The growth in test [7] is 98.7%; in [8] it was 15%; in test [9], 42.1%; in [10], 10.3%; in [11] it was -11.3% (active); in test [12] it was 4.06% (active). For the same compound, the growth in test [13] was 86.6%; in test [14], 48.8%; in [15], 105%; in test [16], 30.9%; in [17] it was 18.5%; in [18], 84.5%. The growth in test [19] was 67.2%.
